The record followed here is PubChem BioAssay (NCATS).

Inconclusive results are not listed. A call without a number means that no potency is given here. Active and inactive are the calls of the source. Calls follow the shape of the dose curve; as a rule, active = well fitted curve in the direction sought with a large enough effect; inconclusive = small, poorly fitted or top-dose-only effect, or another doubt; inactive = no such curve, though single readings can be large; an effect the other way counts as inactive or inconclusive.

The target of assay [1] is Aldehyde dehydrogenase, mitochondrial (Homo sapiens) (UniProt P05091). Kind of assay: qHTS for Inhibitors of the Aldehyde Dehydrogenase Family (ALDH2) Primary screen (AID 2061308). Also: nearly all actives have a fitted effect of over 55% in size. The note with it: ALDH2 enzyme inhibition qHTS, 1536-well; series mostly up to 56 µM. (In general: qHTS replaces the single test concentration by a dilution series.)
The target in assay [2] is Retinaldehyde dehydrogenase 3 (Homo sapiens) (UniProt P47895). Kind of assay: qHTS for Inhibitors of the Aldehyde Dehydrogenase Family (ALDH1A3) Primary screen (AID 2061315). The note with it: ALDH inhibition qHTS; series mostly up to 56 µM.

With `Cc1nc(-c2ccc(S(=O)(=O)Nc3ccc(C)c(C)c3)s2)cs1`, the Potency entry in assay [1] and in assay [2] was “inactive” throughout.

Take `O=C(OCC#CCSc1nnc(-c2ccc3ccccc3c2)o1)c1cccs1`: the Potency entry in assay [1] and in assay [2] was “inactive” throughout.

In the case of `Cc1cccc2oc(NC3=NC(c4[nH]ncc4Cl)C4=C(CCCC4=O)N3)nc12` (stereo unspecified), the Potency result in assay [1] and in assay [2] was “inactive” in each case.

Consider `CC(C)(C)OC(=O)Cc1nnc(-c2cc3ccccc3[nH]2)o1`, for which the Potency result in assay [1] and in assay [2] was “inactive” each time.

`C[n+]1cc(C(O)(c2ccccc2)c2ccccc2)n2ccccc21`: the Potency result in assay [1] and in assay [2] was “inactive” throughout.

`COc1cccc(N2C(=O)c3ccccc3C2=O)c1`: the Potency result in assay [1] and in assay [2] was “inactive” throughout.

For the molecule `CC(C)c1ccccc1-c1ncc(F)c(NCc2ccc(-c3ccn[nH]3)cc2)n1`, the Potency result in assay [1] and in assay [2] was “inactive” each time.

With `Cc1cn2c(-c3cn[nH]c3)cnc2c(Nc2ccc(C(=O)N3CCNCC3)cc2F)n1`, the Potency entry in assay [1] and in assay [2] was “inactive” each time.

For `O=[S+]([O-])(NC[C@H]1CCC[C@H](CN[S+](=O)([O-])c2c(F)cccc2F)C1)c1ccc2c(c1)OCCO2`, the Potency entry in assay [1] and in assay [2] was “inactive” in each case.

With `S=C(NCCCc1cnc[nH]1)NCCCN(Cc1ccc(Cl)cc1)c1ccc(Br)cn1`, the Potency result in assay [1] and in assay [2] was “inactive” each time.

Regarding `Cc1ccc(-c2nnc(NC(=O)Nc3ccc4ccccc4c3)s2)cc1`, the Potency entry in assay [1] and in assay [2] was “inactive” in each case.

In the case of `Cc1cnc(-c2ccccc2C(C)C)nc1NCC1CCN(c2cccnc2)CC1`, the Potency entry in assay [1] and in assay [2] was “inactive” throughout.

Consider `COc1cc(NS(=O)(=O)c2ccc(C)cc2)ccc1C(=O)Nc1nc(-c2ccccc2)cs1`, for which the Potency result in assay [1] and in assay [2] was “inactive” in each case.

On to `NC(=O)C1CCN(c2nccc(-c3ccc(Br)cc3)n2)CC1`, for which the Potency entry in assay [1] and in assay [2] was “inactive” throughout.

On to `Fc1cc(-c2nc(Nc3ccc(F)c(F)c3)c3ccccc3n2)ccn1`, for which the Potency entry in assay [1] and in assay [2] was “inactive” in each case.

Take `CC(=O)c1ccccc1-c1csc2ncnc(Sc3nnnn3C)c12`: the Potency result in assay [1] and in assay [2] was “inactive” each time.

Turning to `Cc1nc(NC2CCCCC2)c2nc(-c3ccccc3)n(CCCN(C)C)c2n1`, the Potency result in assay [1] and in assay [2] was “inactive” throughout.

Regarding `N#Cc1ccc(N[S+](=O)([O-])c2ccc(Nc3nc(-c4ccccc4)cs3)cc2)cc1`, the Potency result in assay [1] and in assay [2] was “inactive” throughout.

`O=C(Nc1nnc(-c2ccncc2)s1)Nc1cc(C(F)(F)F)ccc1F`: the Potency result in assay [1] and in assay [2] was “inactive” throughout.

Take `COc1cc(O)c(C(CC(=O)N2CCCC(C)C2)c2ccc(C)cc2)c(OC)c1` (stereo unspecified): the Potency entry in assay [1] and in assay [2] was “inactive” in each case.

With `Oc1ccc(CCc2c(F)cccc2F)c2cccnc12`, the Potency result in assay [1] and in assay [2] was “inactive” each time.

On to `Cc1nnc(-c2ccccc2[N+](=O)[O-])n1CCCn1ccnc1`, for which the Potency entry in assay [1] and in assay [2] was “inactive” throughout.

`Cc1ccc(OCCn2c(CCNC(=O)c3cc(F)cc(F)c3)nc3ccccc32)cc1`: the Potency result in assay [1] and in assay [2] was “inactive” each time.

As for `c1ccc2c(Nc3ccn[nH]3)nc(-c3ccncc3)nc2c1`, the Potency result in assay [1] and in assay [2] was “inactive” in each case.

Regarding `C=C1C(=O)O[C@@H]2/C=C(\CO)CC/C=C(/C=O)C[C@@H](O)[C@@H]12`, the Potency entry in assay [1] and in assay [2] was “inactive” throughout.

For `CC(Cc1ccccc1)C(=O)Nc1ccc(Cl)cc1C(=O)O` (stereo unspecified), the Potency entry in assay [1] and in assay [2] was “inactive” in each case.

Consider `Cc1ccc(NS(=O)(=O)c2cccc(C(=O)O)c2)cc1C`, for which the Potency result in assay [1] and in assay [2] was “inactive” throughout.

In the case of `FC(F)(F)c1cccc(N2CCN(C(=S)Nc3nccc4ccccc34)CC2)c1`, the Potency result in assay [1] and in assay [2] was “inactive” throughout.

With `Cc1ccc(S(=O)(=O)Nc2ccc(C(=O)Nc3nc(-c4ccccc4)cs3)c(Cl)c2)cc1`, the Potency result in assay [1] and in assay [2] was “inactive” in each case.

On to `CC(C)CCCCC(=O)N[C@@H](CO)C(=O)N[C@@H](CC(C)C)C(=O)[C@@]1(CO)CO1`, for which the Potency entry in assay [1] and in assay [2] was “inactive” in each case.

For `Cc1ccc(-c2cc(C(=O)Nc3ccc(S(N)(=O)=O)cc3)c3ccccc3n2)cc1C`, the Potency result in assay [1] and in assay [2] was “inactive” throughout.

For the molecule `Cc1ccc(-c2ccc(=O)n(CC(=O)NCCCN(C)C)n2)cc1`, the Potency result in assay [1] and in assay [2] was “inactive” each time.

In the case of `O=C1Nc2ccccc2/C1=C/c1ccc[nH]1`, the Potency entry in assay [1] and in assay [2] was “inactive” each time.

As to `O=C(Nc1ccc(Cl)c(Cl)c1)Nc1ncc(-c2ccncc2)s1`, the Potency entry in assay [1] and in assay [2] was “inactive” throughout.

With `Cc1ccc2nc3sc(C(=O)N4CCC(C(N)=O)CC4)cc3cc2c1`, the Potency result in assay [1] and in assay [2] was “inactive” throughout.

As for `Cc1cc2c(s1)c1cnn(Cc3ccccc3F)c(=O)c1n2C(C)C`, the Potency entry in assay [1] and in assay [2] was “inactive” throughout.

As for `O=C(CNC(=O)c1ccccc1)OC(C(=O)Nc1ccc2c(c1)OCO2)c1ccccc1` (stereo unspecified), the Potency entry in assay [1] and in assay [2] was “inactive” in each case.

Take `CCC1CCC(C(=O)Nc2ccc(S(=O)(=O)Nc3nccs3)cc2)CC1` (stereo unspecified): the Potency entry in assay [1] and in assay [2] was “inactive” in each case.

Turning to `O=C1CCCC2=C1C(c1[nH]ncc1Br)N=C(Nc1nc3ccccc3o1)N2` (stereo unspecified), the Potency entry in assay [1] and in assay [2] was “inactive” in each case.

As for `O=S1(=O)N=C(Sc2cc(C(F)(F)F)cc(C(F)(F)F)c2)c2ccccc21`, the Potency result in assay [1] and in assay [2] was “inactive” throughout.

Consider `COc1cc(O)c(C(CC(=O)N2CCCC2)c2ccc3c(c2)OCO3)c(OC)c1` (stereo unspecified), for which the Potency result in assay [1] and in assay [2] was “inactive” throughout.

Turning to `O=C(NC1CCCc2c1cnn2-c1ccc(F)cc1F)c1cccc(=O)[nH]1` (stereo unspecified), the Potency result in assay [1] and in assay [2] was “inactive” each time.

`CC(=O)Nc1sc2c(c1-c1ccc(Cl)cc1)CCNC2`: the Potency result in assay [1] and in assay [2] was “inactive” in each case.
